Assay outcomes: PubChem, University of Kansas High Throughput Screening Laboratory
mHTT-CaM PPI inh – disrupts binding of mutant huntingtin to calmodulin; P42858; AlphaScreen His-mHTT/GST-CaM binding, luminescence; inhibition, % at 15 µM; actives 3.6% (n = 190,000); AID 1671202;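 also: 0% = both proteins with DMSO and 100% = one protein alone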
Pf apPOL inh – Pf-apPOL DNA polymerase inhibition; inhibition, % at 10 µM; Recombinant Pf-apPOL, molecular beacon fluorescence, 1.5 h; actives 0.25% (n = 210,000)
An asterisk follows results filed as active; . = not tested or not shown; ! = a repeat was not active. The full list was thinned out, with hits kept by preference. Rule as the data show it: active = inhibition above about 50%; inactive = the rest.

SMILES	mHTT-CaM PPI inh	Pf apPOL inh
COc1ccccc1N1CCN(CC(O)COc2ccc(Cl)c(C)c2)CC1 (centres undefined)	99.2*	1.7
CN1C(=N)NC(=O)C1C1(O)C(=O)Nc2ccccc21 (centres undefined)	4.0	-4.5
CN(C)c1ccc(/C=C/C=C/c2cccc[n+]2C)cc1	46.0	7.3
Brc1ccc(Nc2nc(-c3cccnc3)nc3ccccc23)cc1	12.0	-0.9
COc1cc(OC)c(OC)cc1CN1CCN(c2ccccc2OC)CC1	-1.4	-6.3
O=C(CCc1nc(-c2ccccn2)no1)NCc1ccc2c(c1)OCO2	.	0.0
OCc1nc2ccccc2n1Cc1ccccc1	-0.5	1.0
CC(C)c1ccc(NC(=O)CC2SC(=N)NC2=O)cc1 (centres undefined)	1.0	1.8
Cc1cc(O)c2c(c1)OC(=Cc1cccs1)C2=O	58.9*	3.1
O=C1Nc2ccc(Br)cc2/C1=C/c1ccc(Cl)cc1	26.0	-5.7
CCOC(=O)c1csc(NC(=O)C2CCCN(c3ccc(-c4ccccc4)nn3)C2)n1 (centres undefined)	7.1	-12.6
N#Cc1c(C(F)(F)F)cc(-c2ccccc2)nc1SCCC(N)=O	-23.9	-8.7
CC(Cn1nc(-c2cccs2)ccc1=O)C(=O)Nc1nc2ccccc2s1 (centres undefined)	5.2	-8.3
O=[N+]([O-])c1ccc(S(=O)(=O)n2cccn2)cc1	8.0	12.7
O=C(Cn1c(C(F)(F)F)nc2ccccc21)NCc1ccco1	1.0	-0.8
CCCN1C/C(=C\c2ccc3c(c2)OCO3)C(=O)/C(=C/c2ccc3c(c2)OCO3)C1	63.0*	0.6
Nc1nnc(SCC(=O)Nc2ccc(S(=O)(=O)Nc3nccs3)cc2)s1	-0.6	-1.8
COc1ccc(C2=CC(c3ccccc3)SC(N)=N2)cc1 (centres undefined)	11.2	.
COc1ccc(CNc2ccc(F)c(Cl)c2)c(OC)c1OC	54.1*	-5.3
COc1ccc(-n2nc3c(c2NC(=O)/C=C/c2ccc(OC)c(OC)c2)CSC3)cc1	32.0	78.3*
O=C(Nc1nc(-c2nc3ccccc3s2)cs1)c1ccno1	-8.0	5.1
O=c1c2ccccc2nc2c3ccccc3c(NCc3ccccn3)nn12	81.0*	0.3
CCCC(C(=O)O)N1C(=O)C(=Cc2ccccc2OC)SC1=S (centres undefined)	60.0*	-60.2
O=S(=O)(Nc1nc2n(n1)C(c1ccccc1)C=C(c1ccc(Cl)cc1)N2)c1ccccc1 (centres undefined)	5.0	-3.0
COC(=O)c1[nH]c2c(c1C)C(=O)CC(C)(C)C2	2.7	.
SMILES	mHTT-CaM PPI inh	Pf apPOL inh
CC[C@H]1C(c2cccc(C)c2)=NN(c2ccccc2)[C@@H]1CO	-8.8	-8.2
COc1ccc(C2CCN(S(=O)(=O)c3cccc(C(F)(F)F)c3)C2)cc1 (centres undefined)	-84.5	-1.8
CCOC(=O)N1CCN(C(=O)CCc2nnc3c4cc(-c5ccccc5)nn4ccn23)CC1	-5.3	-4.0
Clc1cc2c(c3ncccc13)OCN(CCCN1CCOCC1)C2	100.0*	-12.0
O=C1C(=Cc2cc3cc(Br)ccc3o2)Oc2c1ccc(O)c2CN1CCN(CCO)CC1	60.2*	1.1
COc1cc(/C=C2/SC(=N)NC2=O)ccc1OCc1ccc([N+](=O)[O-])cc1	20.0	-3.7
Cc1ccc(CN2CCc3nc(N4CCN(c5ccccc5)CC4)ncc3C2)cc1	27.8	2.8
O=C(Nc1ccc2c(c1)CCC(=O)N2Cc1ccccc1)c1ccccc1C(F)(F)F	-14.9	-8.8
O=C(c1ccccn1)N1CCc2[nH]nc(-c3ccccc3)c2C1	-3.7	-10.4
O=C1C(=Cc2ccccc2)Oc2c1ccc1c2CN(Cc2cccnc2)CO1	41.3	-25.7
O=c1[nH]c(-c2ccc3c(c2)OCO3)cn1-c1ccccc1	7.0	0.0
COc1ccc(Cl)cc1N(CC(=O)N(Cc1ccccc1)Cc1ccccc1)S(C)(=O)=O	64.9*	-5.8
CCOc1cc(/C=C2\SC(=N)NC2=O)ccc1OCc1ccc(F)cc1	60.0*	-4.0
CCOc1cc(/C=C(\C#N)c2[nH]nc(N)c2C#N)ccc1O	72.8*	-5.7
CC1(C)CC(=O)C2=C(C1)NC1=C(C(=O)c3ccccc31)C2c1ccc(F)cc1 (centres undefined)	62.0*	-6.3
O=C(Cn1ccc2ccccc21)N1CCC(COCc2ccccc2)CC1	58.0*	-15.9
CC(=O)Nc1ccc(NC(=O)c2c(-c3ccccc3Cl)noc2C)cc1	0.5	7.6
CN(c1cc2c(c3c1ccn3C)C1CCC2C1)C1CCCCC1 (centres undefined)	70.3*	-3.2
CCN(c1cccc(C)c1)C(C(=O)NC1CCCC1)c1cc2c(cc1[N+](=O)[O-])OCO2 (centres undefined)	33.0	-0.2
COc1ccc(Nc2nc(-c3cccnc3)nc3ccccc23)cc1	54.4*	-2.6
Cc1c(Cl)cccc1NC(=O)N1CCC2(CC1)Nc1cc(F)ccc1-n1cccc12	41.4	-2.2
CC(C)(C)OC(=O)N1CCCN(C(=S)Nc2cccnc2)CC1	.	-11.0
Cc1ccc(-n2cc(C3CCN(C(=O)c4ccc(N(C)C)cc4)CC3)cn2)cc1	62.6*	-5.1
N#CC1=C(S)NC(O)(c2ccccc2)C([n+]2ccccc2)C1c1ccccc1F (centres undefined)	56.0*	-1.2
C=CCn1c2ccccc2n2c(C(C)=O)c(C)nc12	9.0	0.6
SMILES	mHTT-CaM PPI inh	Pf apPOL inh
Cc1ccc(C(=O)Nc2ccc3c(c2)OCO3)cc1	47.0	0.5
COc1ccccc1OCC1CN(C(=O)c2ccc(C(F)(F)F)nc2)CCO1 (centres undefined)	3.9	-1.4
CCCc1cc2c(=O)c(-c3ccc(C(=O)OCC)o3)coc2cc1OC(C)=O	-7.5	-7.2
COc1cccc(CNC(=O)N2CCC3(CC2)Nc2cc(F)ccc2-n2cccc23)c1	43.6	3.4
Cc1ccc(NC(=O)c2[nH]c3cc(C)sc3c2CN(C)C)c(C)c1	9.7	0.0
Cc1nc(Nc2ccc(F)cn2)sc1C(=O)N1CCc2ccccc2C1	64.6*	-3.0
COc1ccc(CN=Cc2[nH]c3ccc(Br)c(Cl)c3c2O)cc1	69.0*	5.3
COc1cc(Cl)c(/C=C2\C(=O)Nc3ccc(Br)cc32)cc1OC	42.0	-53.1
COc1ccc(CCCC(=O)Nc2ccc(Cl)cc2C)cc1	-2.0	0.7
CCOc1ccc(/C=C2\N=C(c3ccccc3F)OC2=O)cc1	-1.0	1.0
Cc1c(-c2ccc(C3NC(C(=O)O)CS3)o2)cccc1[N+](=O)[O-] (centres undefined)	52.0*	-2.9
COc1ccc(CC(=O)NCCC2CCN(C(=O)c3ccc(C)cc3)CC2)cc1	16.8	-3.2
COc1cccc(NC(=O)CSc2nc(C)cc(C)n2)c1	-0.3	-11.5
CCOCC(=O)N1CCCC(c2ccnc(Nc3cccc(F)c3)n2)C1 (centres undefined)	61.5*	-3.6
COc1ccc(C(=O)Oc2cc(C)[nH]c(=O)c2[N+](=O)[O-])c(OC)c1	55.8*	0.7
CC(=O)c1cccc(NS(=O)(=O)c2ccc(F)cc2)c1	3.7	-5.9
CCOC(=O)C1CCN(C(=O)C2CCN(c3cncnc3N3CCCCC3)CC2)CC1	26.3	-2.3
